Data as given in PubChem BioAssay (NCATS).
Results filed as inconclusive are left out. Where a call stands in place of a potency, no number is given. A number with no mark means an inactive call. Calls of active or inactive are those of the source. Calls come from the whole dose curve.

experiment: Cytotoxicity counterscreen for inhibitors of SARS-CoV-2 cell entry (AID 1645845); details: cell viability (SARS-CoV-2 entry assay cells); series mostly up to 57.1 µM; activity change, negative = cytotoxicity: at the top concentration; note: nearly all actives have a fitted effect of over 50% in size
Description: Assay Provider: Wei Zheng, Ph.D.
National Center for Advancing Translational Sciences, National Institute of Health, Rockville, MD.
SARS-CoV-2 spike protein, within the viral envelope, mediates viral attachment and infection of host cells. The SARS-CoV-2 spike protein specifically binds to the host receptor ACE2 (Angiotensin-converting enzyme 2). This interaction promotes endocytosis of the viral particle, additional events lead to viral-host cell membrane fusion and release of the viral contents, allowing viral replication.
While SARS-CoV-2 requires BSL-3 facilities for live virus work, pseudo-typed partices (PP) that incorporate SARS-CoV-2 spike proteins without replication elements could facilitate studies on viral entry mechanisms in a BSL-2 setting. This PP cell entry assay could also enable screening of small molecule compound libraries in BSL-2 setting to identify inhibitors of SARS-CoV-2 cell entry. To eliminate false positive compounds, ATP content cytotoxicity assay was screened in the same cell line.
SEQUENCE No. (e.g., 1, 2, 3, etc.); […] (e.g., Cells, Incubation, Reagent, etc.); VALUE and DESCRIPTION.
1. Cells. Seed 1500 HEK293-ACE2 cells (Expi293F with stable expression of human ACE2) in 2 uL/well media (DMEM, 10% FBS, 1x L-glutamine, 1x Pen/Strep, 1 ug/ml puromycin) in white 1536-well assay plates (Greiner #782073).
2. Incubation. Incubate at 37 C with 5% CO2 overnight (~16 h).
3. Compounds. Dispense 23 nL/well compounds in DMSO via pin transfer.
4. Incubation. Incubate for 1 h at 37C 5% CO2.
5. Reagent. Dispense 2 uL/well of media (DMEM, 10% FBS, 1x L-glutamine, 1x Pen/Strep, 1 ug/ml puromycin).
6. Incubation. Incubate at for 48h at 37C 5% CO2
7. Reagent. Dispense 4 uL/well of ATPLite 1step luminescence assay reagent (PerkinElmer #6016739).
8. Incubation. Incubate for 15 min at room temperature.
9. Detection. Read luminescence signal (Viewlux plate reader, PerkinElmer). Data was normalized with wells containing cells as 100%, and wells without cells (media only control) as 0%.
Potency is the fitted concentration of half-maximal effect.

Compound | Potency | outcome | activity change, negative = cytotoxicity
O=C(C1CCCCC1)N1CC(=O)N2CCc3ccccc3C2C1 (stereo not given) | inactive | – | –
CCOC(=O)[C@H](CCc1ccccc1)N[C@@H](C)C(=O)N1Cc2cc(OC)c(OC)cc2C[C@H]1C(=O)O | – | inactive | –
CN1CCC[C@@H]1Cc1c[nH]c2ccc(CCS(=O)(=O)c3ccccc3)cc12 | – | – | -5.98%
CCOC(=O)Nc1ccc2c(c1)N(C(=O)CCN1CCOCC1)c1ccccc1S2 | – | – | -9.17%
CCn1cc(C(=O)O)c(=O)c2ccc(C)nc21 | – | inactive | –
CCC(C(N)=O)N1CCCC1=O (stereo not given) | – | inactive | –
CO[C@@]12[C@H](COC(N)=O)C3=C(C(=O)C(C)=C(N)C3=O)N1C[C@@H]1N[C@@H]12 | inactive | – | –
CCCc1cc(=O)[nH]c(=S)[nH]1 | inactive | – | –
CC(=O)N(O)CCCCCNC(=O)CCC(=O)N(O)CCCCCNC(=O)CCC(=O)N(O)CCCCCN | 25.1 µM (active) | – | –
C[C@H]1[C@H](NC(=O)/C(=N/OC(C)(C)C(=O)O)c2csc(N)n2)C(=O)N1S(=O)(=O)O (stereo in doubt) | – | inactive | –
CNCC[C@@H](Oc1ccccc1C)c1ccccc1 | – | inactive | –
CN(C)CCc1c[nH]c2ccc(C[C@H]3COC(=O)N3)cc12 | – | inactive | –
CC[C@]1(O)C[C@H]2CN(CCc3c([nH]c4ccccc34)[C@@](C(=O)OC)(c3cc4c(cc3OC)N(C=O)[C@H]3[C@@](O)(C(=O)OC)[C@H](OC(C)=O)[C@]5(CC)C=CCN6CC[C@]43[C@@H]65)C2)C1 | – | – | -41.8%
CCOc1ccccc1OCCN[C@H](C)Cc1ccc(OC)c(S(N)(=O)=O)c1 | – | inactive | –
COc1ccccc1OCCNCC(O)COc1cccc2[nH]c3ccccc3c12 (stereo not given) | – | – | 4.56%
CCC(COC(=O)c1cc(OC)c(OC)c(OC)c1)(c1ccccc1)N(C)C (stereo not given) | – | – | -10.1%
CCCC1CCCCN1 (stereo not given) | – | inactive | –
Fc1ccc([C@@H]2CCNC[C@H]2COc2ccc3c(c2)OCO3)cc1 | – | – | -8.68%
C[C@](N)(Cc1ccc(O)c(O)c1)C(=O)O | inactive | – | –
Cc1ccc(-c2cc(C(F)(F)F)nn2-c2ccc(S(N)(=O)=O)cc2)cc1 | inactive | – | –

Compound | Potency | outcome | activity change, negative = cytotoxicity
CO/N=C(\C(=O)N[C@@H]1C(=O)N2C(C(=O)O)=C(CSc3nc(=O)c(O)nn3C)CS[C@H]12)c1csc(N)n1 | – | – | 3.92%
COc1cc2nc(N3CCN(C(=O)c4ccco4)CC3)nc(N)c2cc1OC | – | inactive [at 27.1 µM] | –
CC(CN1c2ccccc2Sc2ccccc21)N(C)C (stereo not given) | – | inactive | –
NCC(CC(=O)O)c1ccc(Cl)cc1 (stereo not given) | – | – | 1.92% [at 0.702 µM]
C[C@@H](c1ncncc1F)C(O)(Cn1cncn1)c1ccc(F)cc1F (stereo not given in full) | – | – | 4.94%
CCOC(=O)[C@H](CCc1ccccc1)N[C@@H](C)C(=O)N1Cc2ccccc2C[C@H]1C(=O)O | – | inactive | –
CC(CCc1ccccc1)NC(C)C(O)c1ccc(O)cc1 (stereo not given) | – | – | 0.903%
Cc1sc2c(c1C)C(c1ccc(Cl)cc1)=N[C@@H](CC(=O)OC(C)(C)C)c1nnc(C)n1-2 | – | – | -8.52%
C=C1CC[C@@]2(O)[C@H]3Cc4ccc(O)c5c4[C@@]2(CCN3CC2CC2)[C@H]1O5 | – | inactive | –
NC[C@H](O)c1ccc(O)c(O)c1 | inactive | – | –
NS(=O)(=O)c1cc2c(cc1C(F)(F)F)NCNS2(=O)=O | – | inactive | –
OCCN1CCN(CCCN2c3ccccc3Sc3ccc(C(F)(F)F)cc32)CC1 | – | – | 2.59%
O=C(OC1C[C@H]2CC[C@@H](C1)[N+]21CCCC1)C(O)(c1ccccc1)c1ccccc1 (stereo not given in full) | – | inactive | –
OC(Cn1cncn1)(Cn1cncn1)c1ccc(F)cc1F | inactive | – | –
CO[C@@H](C(=O)N1Cc2[nH]nc(NC(=O)c3ccc(N4CCN(C)CC4)cc3)c2C1)c1ccccc1 | – | – | -21.3%
CNC(=O)c1ccc(N2C(=S)N(c3ccc(C#N)c(C(F)(F)F)c3)C(=O)C23CCC3)cc1F | – | – | -17%
CN(C)/N=N/c1nc[nH]c1C(N)=O | – | inactive | –
CC(C)Oc1ccc2c(=O)c(-c3ccccc3)coc2c1 | – | – | -16.9%
CC1(C)S[C@@H]2[C@H](NC(=O)C(C(=O)O)c3ccccc3)C(=O)N2[C@H]1C(=O)O (stereo not given in full) | – | – | -1.31%
COc1cc2c(cc1OC)[C@@H]1CC(=O)[C@@H](CC(C)C)CN1CC2 | inactive | – | –
